Assay results taken from PubChem BioAssay AID881 (National Center for Advancing Translational Sciences (NCATS), 2007).
About 610 (0.55%) of roughly 110,000 compounds were called active. Inconclusive results (about 3%) are left out. The list comes from a sample in which actives are over-represented; it also holds similar structures and randomly drawn compounds. Where a call stands in place of a potency, no number is given. Unmarked numbers belong to inactive results. The call rests on the fitted dose curve; in most records, active means well fitted inhibition curve with a large enough effect; inconclusive means small, poorly fitted or top-dose-only effect; inactive means no such curve, though single readings can be large or run the other way.

target: Polyunsaturated fatty acid lipoxygenase ALOX15B (Homo sapiens) (UniProt O15296); assay: qHTS Assay for Inhibitors of 15-hLO-2 (15-human lipoxygenase 2); conditions: purified 15hLO-2, xylenol orange hydroperoxide absorbance; series mostly up to 57.1 µM; further: nearly all actives have a fitted effect of over 60% in size
Summary of the method: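 Read-out: hydroperoxide product oxidises ferrous iron, measured as xylenol orange complex via the 573-to-405 nm absorbance ratio after 30 min. Reaction: 50 nM enzyme, 15 min compound preincubation, 45 uM arachidonic acid, 90 min RT, Hepes pH 7.5 with Triton X-100.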
Potency means the concentration at half of the fitted maximal effect.

Sequence of Polyunsaturated fatty acid lipoxygenase ALOX15B (Homo sapiens) (O15296 whole entry, looked up): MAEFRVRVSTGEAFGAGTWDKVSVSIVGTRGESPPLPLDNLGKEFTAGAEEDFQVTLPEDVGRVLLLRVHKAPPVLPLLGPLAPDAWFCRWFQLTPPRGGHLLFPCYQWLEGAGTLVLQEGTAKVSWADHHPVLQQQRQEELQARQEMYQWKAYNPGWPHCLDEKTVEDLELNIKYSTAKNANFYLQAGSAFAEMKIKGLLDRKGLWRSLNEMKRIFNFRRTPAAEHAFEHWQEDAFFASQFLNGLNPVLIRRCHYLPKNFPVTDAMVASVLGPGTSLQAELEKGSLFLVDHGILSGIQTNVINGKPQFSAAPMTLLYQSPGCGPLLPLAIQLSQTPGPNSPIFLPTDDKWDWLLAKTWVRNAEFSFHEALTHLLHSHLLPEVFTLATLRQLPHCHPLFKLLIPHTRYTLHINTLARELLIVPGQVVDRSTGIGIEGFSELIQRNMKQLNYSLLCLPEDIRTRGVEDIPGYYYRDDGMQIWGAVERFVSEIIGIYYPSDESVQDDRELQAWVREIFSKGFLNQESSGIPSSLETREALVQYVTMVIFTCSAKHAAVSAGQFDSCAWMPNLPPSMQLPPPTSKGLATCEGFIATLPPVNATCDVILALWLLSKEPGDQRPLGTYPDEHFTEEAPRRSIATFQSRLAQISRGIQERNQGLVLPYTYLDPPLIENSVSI

Row | Structure (SMILES) | activity change, negative = inhibition | Potency
1 | CCCCN(CC)CCNC(=O)c1[nH]c(C)c(C(C)=O)c1C | inactive | –
2 | CCOn1c(SC(C)C)nc2ccccc2c1=O | inactive | –
3 | Cc1ccnc(N2CCC(C(=O)NC3CCCCCC3)CC2)n1 | inactive | –
4 | COc1ccccc1NC(=O)[C@H](COCc1ccccc1)NC(=O)OC(C)(C)C | inactive | –
5 | CC1=C(/C=C/C(C)=C/C=C/C(C)=C/C=C/C=C(C)/C=C/C=C(C)/C=C/C(=O)[C@]2(C)C[C@@H](O)CC2(C)C)C(C)(C)C[C@H](O)C1 | 24.6% [at 0.0915 µM] | –
6 | O=C1Nc2ccccc2C12Nc1ccccc1S2 (stereo not given) | – | 7.94 µM (active)
7 | Cc1ccc(S(=O)(=O)N2CCC(=O)N([C@H](COCc3ccccc3)Cc3ccccc3)CC2)cc1 | 6.39% [at 0.0915 µM] | –
8 | CCN(CC)c1ccc(NC(=O)c2ccc(Cl)nc2)cc1 | inactive | –
9 | CC1O[C@@H](Oc2c(-c3ccc(O)c(O)c3)oc3cc(O)cc(O)c3c2=O)C(O)C(O)C1O (stereo not given in full) | inactive | –
10 | NC(=O)c1nsc(C(=O)N(CC(=O)NCc2ccc(F)cc2)Cc2ccco2)c1N | inactive | –
11 | CCCCCCSc1nsc(N)n1 | inactive | –
12 | CC1(C)O[C@@H]2C[C@@H]3[C@H]4C[C@@H](F)C5=CC(=O)C=C[C@]5(C)[C@@]4(F)[C@@H](O)C[C@]3(C)[C@]2(C(=O)CO)O1 | -10.6% [at 0.0915 µM] | –
13 | COc1ccc(C2CC(=O)Oc3ccc(C(C)(C)C)cc32)cc1 (stereo not given) | -11.2% [at 0.0915 µM] | –
14 | N#CC1=C(SCc2ccc(C#N)cc2)N=C(N)C(c2nc(-c3ccccc3)cs2)C12CCCCC2 (stereo not given) | inactive | –
15 | CC(=O)CC(c1ccccc1)C1C(=O)Oc2ccccc2C1=O (stereo not given) | 12.2% [at 0.0915 µM] | –
16 | COC(=O)C1C(=O)NCC1c1ccc(OC)cc1 (stereo not given) | inactive | –
17 | O=C1OCCN1C(=O)[C@H]1[C@H](c2ccc(Cl)cc2)C(c2cccc(Cl)c2)=NN1c1ccc(Br)cc1 | 4.34% [at 0.0915 µM] | –
18 | CCOc1c2ccc(C(=O)NCc3ccc(OC(F)(F)F)cc3)cc2nn1C | inactive | –
19 | S=C(NCc1cccs1)Nc1ccc(Cl)cc1 | inactive | –
20 | CCOC(=O)Cn1c(-c2cccnc2Cl)nc2ccccc21 | inactive | –
